Experimental data: PubChem BioAssay (NCATS)
Inconclusive results are not listed. Entries that show only a call come without a potency. A number with no mark means an inactive call. Active and inactive are the calls of the source. Calls follow the shape of the dose curve; as a rule, active = well fitted curve in the direction sought with a large enough effect; inconclusive = small, poorly fitted or top-dose-only effect, or another doubt; inactive = no such curve, though single readings can be large; an effect the other way counts as inactive or inconclusive. Where a SMILES comes first, the peptide text is derived from it.

Test: Primary qHTS for inhibitors of nuclear receptor binding SET domain protein 2 (NSD2) in an isogenic RCH-ACV NSD2 p.E1099K mutant (9B) (AID 1645876)
Conditions: RCH-ACV NSD2 E1099K (9B) viability, CellTiter-Glo, 72 h; series mostly up to 44.9 µM
Also: nearly all actives have a fitted effect of over 70% in size.

Structure (SMILES) | Potency | activity change, negative = viability loss
COC(=O)C1=CO[C@@H](O[C@@H]2O[C@H](CO)[C@@H](O)[C@H](O)[C@H]2O)[C@@H]2[C@@H](C(=O)O)CC[C@H]12 | inactive | 
C[C@@H]1O[C@@H](O[C@H]2[C@H](O[C@H]3[C@H](O[C@H]4CC[C@@]5(C)C(CC[C@]6(C)C5CC=C5[C@@H]7CC(C)(C)C[C@@H](O)[C@]7(C)CC[C@]56C)[C@@]4(C)CO)O[C@H](C(=O)O)[C@@H](O)[C@@H]3O)O[C@H](C(=O)O)[C@H](O)[C@@H]2O)[C@H](O)[C@H](O)[C@H]1O (stereo partly specified) |  | 4.66% [at 9.23 µM]
CC(C)CC(=O)O[C@@H]1O[C@H](CO)[C@@H](O[C@H]2O[C@H](C)[C@@H](N[C@H]3C=C(CO)[C@@H](O[C@H]4O[C@H](CO)[C@@H](O[C@H]5O[C@H](CO)[C@@H](O[C@H]6O[C@H](CO)[C@@H](O)[C@H](O)[C@H]6O)[C@H](O)[C@H]5O)[C@H](O)[C@H]4O)[C@H](O)[C@H]3O)[C@H](O)[C@H]2O)[C@H](O)[C@H]1O |  | 3.07% [at 9.23 µM]
N#CC1C(=O)N=C(c2cc(Cl)ccc2O)C=C1c1cc(OCc2ccccc2)cc(OCc2ccccc2)c1 (stereo unspecified) | inactive | 
CC1=CC2=C(C)C(=O)[C@](C)(O)[C@H](O)C2=CO1 | inactive | 
C/C1=C\CC[C@]2(C)O[C@H]2C(=O)c2c(C)coc2C1 | inactive | 
C/C=C(/C)C(=O)O[C@@H]1C[C@@H](OC(=O)/C(C)=C\C)[C@@]2(C)C3C(=O)C=C(C)C2C3C1(C)C | inactive | 
CC1CC(=O)[C@]2(O)C(C(=O)OCCc3ccc(O)cc3)=CO[C@@H](O[C@@H]3O[C@H](CO)[C@@H](O)[C@H](O)[C@H]3O)[C@H]12 (stereo partly specified) | inactive | 
CC(=O)O[C@H]1C[C@@H](O)C(C)(C)C2C[C@@H](OC(C)=O)[C@]3(C)C(CC[C@@]4(C)[C@H](c5ccoc5)OC(=O)[C@H]5O[C@]543)[C@]21C (stereo partly specified) | inactive | 
CC1CC(=O)C2=C(O1)OC1(C)CCC3C(C)(C)C4OC4C(=O)C3(C)C1C2 (stereo unspecified) | inactive | 
COc1cc(CO)cc(OC)c1O[C@@H]1O[C@H](CO)[C@@H](O)[C@H](O)[C@H]1O | inactive | 
CC(=O)NC(Cc1ccccc1)C(=O)NC(C(=O)O)C(C)C (stereo not drawn) (Ac-Phe-Val-OH; configuration not given here) | inactive | 
CC1=CC23[C@H](C=C(C(=O)O)[C@@H]2COC(=O)[C@]3(O)CO)[C@@H]1C (stereo partly specified) | inactive | 
CCC(C)/C=C(C)/C=C/C1=CC2=C(Cl)C(=O)C(C)(OC(C)=O)C(=O)C2=CN1C(CC(=O)O)C(=O)O (stereo unspecified) | inactive | 
C=C[C@H]1[C@H](O[C@@H]2O[C@H](CO)[C@@H](O)[C@H](O)[C@H]2O)OC=C(C(=O)OC)[C@H]1CC=O | inactive | 
C[C@@H]1O[C@@H](O[C@H]2[C@@H]3C=CO[C@@H](O[C@@H]4O[C@H](CO)[C@@H](O)[C@H](O)[C@H]4O)[C@@H]3[C@@]3(CO)O[C@@H]23)[C@H](O)[C@H](O)[C@H]1OC(=O)/C=C/c1ccc(O)cc1 | inactive | 
COc1c2ccoc2nc2c(OC)c(O[C@@H]3O[C@@H](C)[C@H](O)[C@@H](O[C@@H]4O[C@H](CO)[C@@H](O)[C@H](O)[C@H]4O)[C@H]3OC(C)=O)ccc12 | inactive | 

Test: Primary qHTS for inhibitors of nuclear receptor binding SET domain protein 2 (NSD2) in an RCH-ACV wild type WT cells (2C) (AID 1645877)
Conditions: RCH-ACV (leukaemia line) NSD2 WT (2C) viability, CellTiter-Glo, 72 h; series mostly up to 44.9 µM

Structure (SMILES) | Potency | activity change, negative = cell killing | outcome
O=C(OCc1ccccc1O[C@@H]1O[C@H](CO)[C@@H](O)[C@H](O)[C@H]1O)C1(O)C=CCCC1O (stereo partly specified) | inactive |  | 
CC1(CO)CCCC2(C)C3COC(=O)C3=CC(O)C12 (stereo unspecified) | inactive |  | 
CC(=C\C(C)O)/C=C(\C)C(=O)CC1CC(CC(N)=O)CC(=O)O1 (stereo unspecified) | inactive |  | 
CC[C@H]1OC(=O)[C@H](C)C(=O)[C@H](C)[C@@H](OC2O[C@H](C)C[C@H](N(C)C)[C@H]2O)[C@@H](C)C[C@@H](C)C(=O)/C=C/[C@]1(C)O (stereo partly specified) | inactive |  | 
CC1=CC(=O)CC(C)(C)[C@@]1(O)/C=C/C(C)O[C@@H]1O[C@H](CO)[C@@H](O)[C@H](O)[C@H]1O (stereo partly specified) | inactive |  | 
CC(=O)OC12CC(C)C(O)C1/C=C(/COC1OC(CO)C(O)C(O)C1O)CCC1C(/C=C(\C)C2=O)C1(C)C (stereo unspecified) | inactive |  | 
CCC(C)C(=O)O[C@H]1C[C@](C)(O)[C@]23OC(C)(C)[C@H](C[C@H](OC(=O)c4ccccc4)[C@]2(COC(C)=O)[C@H]1OC(=O)C(C)CC)[C@H]3OC(C)=O (stereo partly specified) | inactive |  | 
COc1cc(C2CC(=O)Nc3c2cc(Br)c2ccccc32)cc(OC)c1OC (stereo unspecified) | inactive |  | 
CCC1OC(=O)C(C)CC(C)C(=O)/C(C)=C/C(C)C(=O)/C=C/C1(C)O (stereo unspecified) | inactive |  | 
CCN(CCN(C)C)C(=O)CNCc1cc(C(N)=O)ccn1 | inactive |  | 
O=C(O)/C=C/c1ccc(O[C@@H]2O[C@H](CO)[C@@H](O)[C@H](O)[C@H]2O)cc1 | inactive |  | 
COC(=O)C1=COC(OC2OC(CO)C(O)C(O)C2O)C2C(COC(=O)/C=C/c3ccc(O)cc3)C(O)C(O)C12 (stereo unspecified) | inactive |  | 
COc1cc(-c2ccc(O)cc2)c(OC)c(O)c1C1=CC(=O)OC1CC(=O)O (stereo unspecified) | inactive |  | 
CC(CC12CCCN1C(=O)C1CCCN1C2=O)OC(N)=O (stereo unspecified) | inactive |  | 
CC1=C2CC(C)(C)CC2C(O)C2=C(C1)C(=O)OC2O (stereo unspecified) | inactive |  | 
COc1cc2c(cc1OC)N1C(=O)C[C@@]34C=CC[N@+]5([O-])CC[C@H]2[C@H](CC3)[C@@]145 | inactive |  | 
C=C1CCC2C(C)(C)CC(O)CC2(C)C1CCC(C)CC(=O)O (stereo unspecified) | inactive |  | 
CC1(C)OC(=O)C=C[C@@]2(C)C1CC(=O)[C@]1(C)C2CC[C@@]2(C)[C@H](c3ccoc3)OC(=O)[C@H]3O[C@]321 (stereo partly specified) | inactive |  | 
CC(=O)OCC1OC(O[C@H]2CC[C@@]3(C)C(CC[C@]4(C)C3CC=C3[C@@H]5CC(C)(C)CC[C@]5(C(=O)O)CC[C@]34C)[C@]2(C)CO)C(O)C(O)C1OC1OC(C)C(O)C(OC2OCC(O)C(O)C2O)C1O (stereo partly specified) |  | -24% [at 9.23 µM] | 
O=C(OCC1OC(Oc2ccc(O)cc2COC(=O)C2(O)C(O)CCC(=O)C2OC(=O)C2C=CCC2)C(OC(=O)C2C=CCC2)C(O)C1O)C1C=CCC1 (stereo unspecified) | inactive |  | 

Structure (SMILES) | Potency | activity change, negative = cell killing | outcome
CSCC1OC(n2cnc3c(=O)[nH]cnc32)C(O)C1O (stereo unspecified) | inactive |  | 
C=C(C(=O)O)[C@@H]1CC[C@@]2(C)CCC[C@@](C)(O)[C@@H]2C1 | inactive |  | 
COC(=O)C1=CO[C@@H](O[C@@H]2O[C@H](CO)[C@@H](O)[C@H](O)[C@H]2O)[C@@H]2[C@@H](C(=O)O)CC[C@H]12 | inactive |  | 
C[C@@H]1O[C@@H](O[C@H]2[C@H](O[C@H]3[C@H](O[C@H]4CC[C@@]5(C)C(CC[C@]6(C)C5CC=C5[C@@H]7CC(C)(C)C[C@@H](O)[C@]7(C)CC[C@]56C)[C@@]4(C)CO)O[C@H](C(=O)O)[C@@H](O)[C@@H]3O)O[C@H](C(=O)O)[C@H](O)[C@@H]2O)[C@H](O)[C@H](O)[C@H]1O (stereo partly specified) |  | 2.89% [at 9.23 µM] | 
CC(C)CC(=O)O[C@@H]1O[C@H](CO)[C@@H](O[C@H]2O[C@H](C)[C@@H](N[C@H]3C=C(CO)[C@@H](O[C@H]4O[C@H](CO)[C@@H](O[C@H]5O[C@H](CO)[C@@H](O[C@H]6O[C@H](CO)[C@@H](O)[C@H](O)[C@H]6O)[C@H](O)[C@H]5O)[C@H](O)[C@H]4O)[C@H](O)[C@H]3O)[C@H](O)[C@H]2O)[C@H](O)[C@H]1O |  |  | inactive [at 9.23 µM]
N#CC1C(=O)N=C(c2cc(Cl)ccc2O)C=C1c1cc(OCc2ccccc2)cc(OCc2ccccc2)c1 (stereo unspecified) | inactive |  | 
CC1=CC2=C(C)C(=O)[C@](C)(O)[C@H](O)C2=CO1 | inactive |  | 
C/C1=C\CC[C@]2(C)O[C@H]2C(=O)c2c(C)coc2C1 | inactive |  | 
C/C=C(/C)C(=O)O[C@@H]1C[C@@H](OC(=O)/C(C)=C\C)[C@@]2(C)C3C(=O)C=C(C)C2C3C1(C)C | inactive |  | 
CC1CC(=O)[C@]2(O)C(C(=O)OCCc3ccc(O)cc3)=CO[C@@H](O[C@@H]3O[C@H](CO)[C@@H](O)[C@H](O)[C@H]3O)[C@H]12 (stereo partly specified) | inactive |  | 
CC(=O)O[C@H]1C[C@@H](O)C(C)(C)C2C[C@@H](OC(C)=O)[C@]3(C)C(CC[C@@]4(C)[C@H](c5ccoc5)OC(=O)[C@H]5O[C@]543)[C@]21C (stereo partly specified) | inactive |  | 
CC1CC(=O)C2=C(O1)OC1(C)CCC3C(C)(C)C4OC4C(=O)C3(C)C1C2 (stereo unspecified) | inactive |  | 
COc1cc(CO)cc(OC)c1O[C@@H]1O[C@H](CO)[C@@H](O)[C@H](O)[C@H]1O | inactive |  | 
CC(=O)NC(Cc1ccccc1)C(=O)NC(C(=O)O)C(C)C (stereo not drawn) (Ac-Phe-Val-OH; configuration not given here) | inactive |  | 
CC1=CC23[C@H](C=C(C(=O)O)[C@@H]2COC(=O)[C@]3(O)CO)[C@@H]1C (stereo partly specified) | inactive |  | 
CCC(C)/C=C(C)/C=C/C1=CC2=C(Cl)C(=O)C(C)(OC(C)=O)C(=O)C2=CN1C(CC(=O)O)C(=O)O (stereo unspecified) | inactive |  | 
C=C[C@H]1[C@H](O[C@@H]2O[C@H](CO)[C@@H](O)[C@H](O)[C@H]2O)OC=C(C(=O)OC)[C@H]1CC=O | inactive |  | 
C[C@@H]1O[C@@H](O[C@H]2[C@@H]3C=CO[C@@H](O[C@@H]4O[C@H](CO)[C@@H](O)[C@H](O)[C@H]4O)[C@@H]3[C@@]3(CO)O[C@@H]23)[C@H](O)[C@H](O)[C@H]1OC(=O)/C=C/c1ccc(O)cc1 | inactive |  | 
COc1c2ccoc2nc2c(OC)c(O[C@@H]3O[C@@H](C)[C@H](O)[C@@H](O[C@@H]4O[C@H](CO)[C@@H](O)[C@H](O)[C@H]4O)[C@H]3OC(C)=O)ccc12 | inactive |  | 
